Measured values published in PubChem BioAssay AID1159580 (chemical genetic matrix, 2015).
The campaign covered roughly 5,500 compounds. About 2,000 (36%) were called active. About 18% were inconclusive and are not listed. No stated cut-off is given here; in the data, active means normalized growth mostly below about 0.91 (no sharp cut-off); inconclusive means no clear call, values can overlap the other calls; inactive means mostly above about 0.92. The list shows a part of the results.

Assay: chemical genetic growth profiling, strain panel (AID 1159580);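 further: tested at 20 µM; growth read once vehicle control cultures reached saturation at 30 °C; 1 = growth at the plate median or of vehicle wells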
Settings: growth OD

Measured: normalized growth

NC(N)=NOCC[C@H](N)C(=O)O
inactive: S. cerevisiae deletion strains, locus YJR043C, strain POL32, stronger effect = lower value 1 | S. cerevisiae deletion strains, locus YJR075W, strain HOC1, stronger effect = lower value 0.983 | S. cerevisiae deletion strains, locus YKL009W, strain mrt4, stronger effect = lower value 0.971 | S. cerevisiae deletion strains, locus YKL068W, stronger effect = lower value 0.978 | S. cerevisiae deletion strains, locus YKL085W, strain MDH1 (second series), stronger effect = lower value 0.969 | S. cerevisiae deletion strains, locus YKL085W, strain MDH1, stronger effect = lower value 0.969 | S. cerevisiae deletion strains, locus YKL160W, strain elf1, stronger effect = lower value 1.01 | S. cerevisiae deletion strains, locus YKL190W, strain CNB1, stronger effect = lower value 0.995 | S. cerevisiae deletion strains, locus YKR001C, strain vps1, stronger effect = lower value 1 | S. cerevisiae deletion strains, locus YKR026C, strain gcn3, stronger effect = lower value 1.01 | S. cerevisiae deletion strains, locus YKR091W, strain srl3, stronger effect = lower value 1.01 | S. cerevisiae deletion strains, locus YLL001W, strain dnm1, stronger effect = lower value 1.01 | S. cerevisiae deletion strains, locus YLL026W, stronger effect = lower value 1.01 | S. cerevisiae deletion strains, locus YLL041C, strain sdh2, stronger effect = lower value 1.01 | S. cerevisiae deletion strains, locus YLR027C, strain aat2, stronger effect = lower value 1.01 | S. cerevisiae deletion strains, locus YLR039C, strain RIC1, stronger effect = lower value 0.933 | S. cerevisiae deletion strains, locus YLR058C, strain SHM2, stronger effect = lower value 0.984 | S. cerevisiae deletion strains, locus YLR102C, strain apc9, stronger effect = lower value 0.988 | S. cerevisiae deletion strains, locus YLR221C, strain rsa3, stronger effect = lower value 1.02 | S. cerevisiae deletion strains, locus YLR258W, strain gsy2, stronger effect = lower value 1.01 | S. cerevisiae deletion strains, locus YLR262C, strain YPT6 (second series), stronger effect = lower value 1.02 | S. cerevisiae deletion strains, locus YLR262C, strain YPT6, stronger effect = lower value 0.954 | S. cerevisiae deletion strains, locus YLR268W, strain sec22, stronger effect = lower value 1.03 | S. cerevisiae deletion strains, locus YLR320W, strain mms22, stronger effect = lower value 1.02 | S. cerevisiae deletion strains, locus YLR330W, strain CHS5, stronger effect = lower value 0.977 | S. cerevisiae deletion strains, locus YLR342W, strain FKS1 (second series), stronger effect = lower value 1.01 | S. cerevisiae deletion strains, locus YLR342W, strain FKS1, stronger effect = lower value 0.992 | S. cerevisiae deletion strains, locus YLR357W, strain rsc2, stronger effect = lower value 1.03 | S. cerevisiae deletion strains, locus YLR370C, strain arc18, stronger effect = lower value 1.02 | S. cerevisiae deletion strains, locus YLR371W, strain rom2, stronger effect = lower value 0.964 | S. cerevisiae deletion strains, locus YLR384C, strain iki3, stronger effect = lower value 1.01 | S. cerevisiae deletion strains, locus YLR418C, strain cdc73, stronger effect = lower value 1.02 | S. cerevisiae deletion strains, locus YML016C, strain PPZ1, stronger effect = lower value 0.992 | S. cerevisiae deletion strains, locus YML032C, strain rad52, stronger effect = lower value 0.976 | S. cerevisiae deletion strains, locus YML120C, strain ndi1, stronger effect = lower value 1.02 | S. cerevisiae deletion strains, locus YML124C, strain tub3, stronger effect = lower value 0.996 | S. cerevisiae deletion strains, locus YMR058W, strain fet3, stronger effect = lower value 1 | S. cerevisiae deletion strains, locus YMR078C, strain ctf18, stronger effect = lower value 0.998 | S. cerevisiae deletion strains, locus YMR125W, strain sto1, stronger effect = lower value 1 | S. cerevisiae deletion strains, locus YMR129W, stronger effect = lower value 1.02 | S. cerevisiae deletion strains, locus YMR205C, strain PFK2, stronger effect = lower value 1.01 | S. cerevisiae deletion strains, locus YMR223W, strain ubp8, stronger effect = lower value 0.976 | S. cerevisiae deletion strains, locus YMR231W, strain pep5, stronger effect = lower value 1.02 | S. cerevisiae deletion strains, locus YMR263W, strain SAP30, stronger effect = lower value 1.01 | S. cerevisiae deletion strains, locus YMR307W, strain GAS1, stronger effect = lower value 1.06 | S. cerevisiae deletion strains, locus YNL067W, strain RPL9B, stronger effect = lower value 1.02 | S. cerevisiae deletion strains, locus YNL071W, strain lat1, stronger effect = lower value 1.01 | S. cerevisiae deletion strains, locus YNL128W, strain TEP1, stronger effect = lower value 0.992 | S. cerevisiae deletion strains, locus YNL153C, strain GIM3, stronger effect = lower value 1.03 | S. cerevisiae deletion strains, locus YNL209W, strain ssb2, stronger effect = lower value 1 | S. cerevisiae deletion strains, locus YNL233W, strain BNI4, stronger effect = lower value 1.03 | S. cerevisiae deletion strains, locus YNL248C, strain rpa49, stronger effect = lower value 1.02 | S. cerevisiae deletion strains, locus YNL250W, strain rad50, stronger effect = lower value 0.961 | S. cerevisiae deletion strains, locus YNL271C, strain bni1, stronger effect = lower value 0.973 | S. cerevisiae deletion strains, locus YNL298W, strain CLA4, stronger effect = lower value 0.989 | S. cerevisiae deletion strains, locus YNL307C, strain MCK1, stronger effect = lower value 1 | S. cerevisiae deletion strains, locus YNL322C, strain KRE1 (second series), stronger effect = lower value 1.01 | S. cerevisiae deletion strains, locus YNL322C, strain KRE1, stronger effect = lower value 0.984 | S. cerevisiae deletion strains, locus YNR049C, strain mso1, stronger effect = lower value 1.01 | S. cerevisiae deletion strains, locus YNR052C, strain pop2, stronger effect = lower value 0.974 | S. cerevisiae deletion strains, locus YOL006C, strain TOP1, stronger effect = lower value 1.07 | S. cerevisiae deletion strains, locus YOL012C, strain htz1 1.13 | S. cerevisiae deletion strains, locus YOL147C, strain pex11, stronger effect = lower value 0.986 | S. cerevisiae deletion strains, locus YOR001W, strain rrp6, stronger effect = lower value 1.03 | S. cerevisiae deletion strains, locus YOR061W, strain CKA2, stronger effect = lower value 0.991 | S. cerevisiae deletion strains, locus YOR069W, strain VPS5, stronger effect = lower value 0.994 | S. cerevisiae deletion strains, locus YOR070C, strain gyp1, stronger effect = lower value 1.02 | S. cerevisiae deletion strains, locus YOR080W, strain dia2, stronger effect = lower value 1.02 | S. cerevisiae deletion strains, locus YOR083W, strain WHI5, stronger effect = lower value 1 | S. cerevisiae deletion strains, locus YOR106W, strain vam3, stronger effect = lower value 1.01 | S. cerevisiae deletion strains, locus YOR136W, strain idh2, stronger effect = lower value 0.988 | S. cerevisiae deletion strains, locus YOR144C, strain elg1, stronger effect = lower value 0.989 | S. cerevisiae deletion strains, locus YOR184W, strain ser1, stronger effect = lower value 0.971 | S. cerevisiae deletion strains, locus YOR265W, strain rbl2, stronger effect = lower value 1.01 | S. cerevisiae deletion strains, locus YOR270C, strain vph1, stronger effect = lower value 1.04 | S. cerevisiae deletion strains, locus YOR290C, strain snf2, stronger effect = lower value 1.02 | S. cerevisiae deletion strains, locus YOR316C, strain cot1, stronger effect = lower value 0.992 | S. cerevisiae deletion strains, locus YPL051W, strain arl3, stronger effect = lower value 1.01 | S. cerevisiae deletion strains, locus YPL055C, strain LGE1, stronger effect = lower value 1.02 | S. cerevisiae deletion strains, locus YPL078C, strain atp4, stronger effect = lower value 1.02 | S. cerevisiae deletion strains, locus YPL106C, strain sse1, stronger effect = lower value 1.03 | S. cerevisiae deletion strains, locus YPL240C, strain hsp82, stronger effect = lower value 1 | S. cerevisiae deletion strains, locus YPL241C, strain CIN2, stronger effect = lower value 0.993 | S. cerevisiae deletion strains, locus YPR119W, strain clb2, stronger effect = lower value 0.996 | S. cerevisiae deletion strains, locus YPR141C, strain kar3, stronger effect = lower value 0.988 | S. cerevisiae deletion strains, locus YPR163C, strain tif3, stronger effect = lower value 0.983 | S. cerevisiae deletion strains, locus YPR167C, strain met16, stronger effect = lower value 0.985 | S. cerevisiae deletion strains, strain wtn01, stronger effect = lower value 0.999 | S. cerevisiae strains, strain wild type, stronger effect = lower value 0.992
